Experimental data: PubChem BioAssay (Tox21)
Records with an inconclusive call do not appear. Entries that show only a call come without a potency. Active and inactive are the calls of the source. Unless noted, calls come from the whole dose curve.

Columns and labels:
[1] = Nuclear factor erythroid 2-related factor 2/antioxidant responsive element (Nrf2/ARE) small molecule agonists: qHTS cell viability counter screen in human keratinocytes (AID 1919968; active = well fitted curve in the direction sought with a large enough effect in the repeat runs; an effect the other way counts as inactive or inconclusive; note: nearly all actives have a fitted effect of over 55% in size; note: potency is the fitted concentration of half-maximal effect)
Method in brief: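 KeratinoSens HaCaT cells, 1,500/well, preincubated 5 h, then exposed to compounds in DMSO for 23 h at 37 C/5% CO2. Viability read as CellTiter-Fluor fluorescence after 1 h, in the same wells as the ARE-luciferase read.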

[2] = Nuclear factor erythroid 2-related factor 2/antioxidant responsive element (Nrf2/ARE) small molecule agonists: luciferase reporter gene qHTS assay in human keratinocytes (AID 1919969); note: nearly all actives have a fitted effect of over 35% in size; note: potency is the fitted concentration of half-maximal effect
[3] = biological target: Gonadotropin-releasing hormone receptor (Homo sapiens) (UniProt P30968); experiment: Human gonadotropin-releasing hormone receptor (GnRHR) small molecule agonists, calcium flux assay in GnRHR-HEK293 cells (AID 1920063); note: nearly all actives have a fitted effect of over 35% in size
Method in brief: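 HEK293 cells stably expressing human GnRHR were dye-loaded for 1 h at 37 C. Compound was added in agonist mode and fluorescence (Ex/Em 480/540) recorded kinetically for 3 min. Fifteen concentrations, triplicates.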

[4] = G protein-coupled receptor (GPCR) small molecule agonists, calcium flux assay: HEK293 wild type cell line counter screen (AID 1920065)
Method in brief: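 Wild-type HEK293 cells plated 18 h, loaded with calcium dye 1 h at 37 C, then compounds added in agonist mode (ATP as positive control). Kinetic fluorescence Ex/Em 480/540 recorded 3 min at 1 sec intervals; 15 concentrations, triplicate.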

[5] = p53 small molecule agonists, cell-based qHTS assay with human liver microsomes: qHTS cell viability counter screen (AID 1963579); note: nearly all actives have a fitted effect of over 45% in size
Method in brief: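 Cells carrying the p53 response-element beta-lactamase reporter are treated for 16 h at 37 C with test compounds in the presence of human liver microsomes and NADPH (both 0.5 mg/mL final); ATP-based CellTiter-Glo luminescence then reports viability.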

[6] = p53 small molecule agonists, cell-based qHTS assay with rat liver microsomes: qHTS cell viability counter screen (AID 1963580); note: nearly all actives have a fitted effect of over 45% in size
Method in brief: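 p53RE-bla HCT-116 cells were exposed 16 h at 37 C to compounds with rat liver microsomes (0.5 mg/mL) and NADPH (0.5 mg/mL). Viability was measured in the same wells as ATP content by CellTiter-Glo luminescence.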

[7] = p53 small molecule agonists, cell-based qHTS assay: qHTS cell viability counter screen (AID 1963581); note: nearly all actives have a fitted effect of over 45% in size
Method in brief: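 p53RE-bla HCT-116 cells, compounds added 5 h after plating and incubated 16 h at 37 C. Cytotoxicity measured in the same wells as intracellular ATP by CellTiter-Glo luminescence after 30 min at room temperature.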

[8] = p53 small molecule agonists, cell-based qHTS assay (AID 1963582; active = well fitted activation curve with a large enough effect in the signal ratio in the repeat runs, not every such curve was filed as active; the % refers to the signal ratio)
Method in brief: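 p53RE-bla reporter cells, compounds added in DMSO after 5 h plating, incubated 16 h at 37 C. Beta-lactamase read via 2 h room-temperature LiveBLAzer B/G FRET substrate, fluorescence intensity.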

[9] = biological target: 5-hydroxytryptamine receptor 2A (Homo sapiens) (UniProt P28223); experiment: 5-hydroxytryptamine receptor 2A (HTR2A) small molecule antagonists, cell-based qHTS assay (AID 1963586); note: nearly all actives have a fitted effect of over 45% in size
Method in brief: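 Antagonist-mode intracellular calcium assay: DOI (4 nM) added after 5 min compound pre-incubation at room temperature to dye-loaded HTR2A-CHO cells. Fluorescence followed for 3 min, sampled every second.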

[10] = biological target: Muscarinic acetylcholine receptor M1 (Homo sapiens) (UniProt P11229); experiment: Cholinergic receptor muscarinic 1 (CHRM1) small molecule antagonists, cell-based qHTS assay (AID 1963588); note: nearly all actives have a fitted effect of over 40% in size
Method in brief: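 CHRM1-CHO calcium-flux assay, antagonist mode. Cells were seeded 18 h, dye-loaded 1 h at 37 C and given compound for 5 min at RT, then acetylcholine was added at 50nM. FDSS fluorescence was read 3 min; 15 concentrations, three runs.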

[11] = biological target: Muscarinic acetylcholine receptor M1 (Homo sapiens) (UniProt P11229); experiment: Cholinergic receptor muscarinic 1 (CHRM1) small molecule agonists, cell-based qHTS assay (AID 1963589); note: nearly all actives have a fitted effect of over 35% in size
Method in brief: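 CHO cells stably expressing human CHRM1 were loaded with calcium dye for 1 h at 37 C, then compound was added in agonist mode. Intracellular calcium fluorescence was followed kinetically at 1 s intervals. Fifteen concentrations were tested in three independent runs.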

[12] = cAMP Responsive Elements (CRE) small molecule antagonists, cell-based qHTS assay (AID 1963591; active = well fitted inhibition curve with a large enough effect in the signal ratio in the repeat runs, not every such curve was filed as active; the % refers to the signal ratio)
Method in brief: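 CRE-bla HEK293T cells plated 18 h, then given compound plus NKH477 at 0.25 uM final for 3 h at 37C. Beta-lactamase reporter read with LiveBLAzer B/G FRET substrate after 2 h at room temperature.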

[13] = biological target: Beta-2 adrenergic receptor (Homo sapiens) (UniProt P07550); experiment: Adrenergic beta2 receptor (ADRB2) small molecule antagonists, cell-based qHTS assay (AID 1963592); note: nearly all actives have a fitted effect of over 50% in size; note: potency is the fitted concentration of half-maximal effect
Method in brief: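 Cells (CHO, stable ADRB2 overexpression) incubated 18-20hr at 37C; compounds added from DMSO; agonist mix (1nM isoproterenol, 100uM IBMX, 25uM Ro-20-1724) added; 0.5hr RT; d2-cAMP and anti-cAMP-cryptate added; 1hr RT; 665/615 nm read.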

[14] = biological target: Beta-2 adrenergic receptor (Homo sapiens) (UniProt P07550); experiment: Adrenergic beta2 receptor (ADRB2) small molecule agonists, cell-based qHTS assay (AID 1963593);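 note: CHO cells stably overexpressing human ADRB2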
Method in brief: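 CHO cells stably over-expressing ADRB2 were plated overnight at 37C, then dosed with compounds plus a stimulation mix containing 100uM IBMX and 25uM Ro-20-1724 for 0.5hr at room temperature. cAMP was measured by HTRF competition, 1hr.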

[15] = biological target: D(2) dopamine receptor (Homo sapiens) (UniProt P14416); experiment: Dopamine D2 receptor (DRD2) small molecule agonists, cell-based qHTS assay (AID 1963594); note: nearly all actives have a fitted effect of over 35% in size
Method in brief: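 HEK293 cells stably expressing human DRD2, pre-treated with PDE inhibitor Ro20-1724 (0.1 mM final) and compound 10 min at room temperature, then stimulated with NKH477 (200nM […]) for 30 min. cAMP read by HTRF (665/620 nm).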

[16] = p53 small molecule agonists, cell-based qHTS assay with rat liver microsomes (AID 1963578)
Method in brief: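 Read-out is beta-lactamase reporter fluorescence (LiveBLAzer, 2 h, room temperature, dark) in p53RE-bla cells treated 16 h at 37 C with compound, rat liver microsomes and NADPH, both 0.5 mg/mL final.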

[17] = biological target: 5-hydroxytryptamine receptor 2A (Homo sapiens) (UniProt P28223); experiment: 5-hydroxytryptamine receptor 2A (HTR2A) small molecule agonists, cell-based qHTS assay (AID 1963587); note: nearly all actives have a fitted effect of over 30% in size
Method in brief: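 CHO cells stably expressing human HTR2A, plated 18 h, loaded with calcium dye 1 h at 37 C. Agonist mode: compounds added and intracellular calcium fluorescence recorded kinetically for 2 min at 1 sec intervals.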

[18] = cAMP Responsive Elements (CRE) small molecule agonists, cell-based qHTS assay (AID 1963590)
Method in brief: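 CRE-bla HEK 293T cells, 2,000/well in DMEM with 10% dialyzed FBS and 25 mM HEPES, pre-incubated 18 h at 37 C, then exposed to compound 3 h at 37 C. Beta-lactamase reporter read with LiveBLAzer B/G FRET substrate after 2 h at room temperature.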

[19] = biological target: D(2) dopamine receptor (Homo sapiens) (UniProt P14416); experiment: Dopamine D2 receptor (DRD2) small molecule antagonists, cell-based qHTS assay (AID 1963595; active = well fitted inhibition curve with a large enough effect in the signal ratio in the repeat runs, with a control signal flat; the % refers to the signal ratio)
Method in brief: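 Human DRD2 antagonist qHTS measuring cAMP by HTRF. The cells are exposed to compound for 10 min, then to NKH477 (200 nM) and quinpirole (12 nM) for 30 min at RT, with Ro20-1724 (0.1 mM) present throughout.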

[20] = biological target: KiSS-1 receptor (Homo sapiens) (UniProt Q969F8); experiment: Human kisspeptin (KISS1R) small molecule agonists, calcium flux assay in KISS1R-HEK293 cells (AID 1920064; active = well fitted curve in the direction sought with a large enough effect in the repeat runs; an effect the other way counts as inactive or inconclusive)
Method in brief: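 HEK293 cells stably expressing human KISS1R were loaded with calcium dye for 1 h at 37 C, then given compound; fluorescence (Ex/Em 480/540) was read kinetically for 3 min. Fifteen concentrations, triplicate.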

Sequence of Beta-2 adrenergic receptor (Homo sapiens) (P07550 whole entry, looked up): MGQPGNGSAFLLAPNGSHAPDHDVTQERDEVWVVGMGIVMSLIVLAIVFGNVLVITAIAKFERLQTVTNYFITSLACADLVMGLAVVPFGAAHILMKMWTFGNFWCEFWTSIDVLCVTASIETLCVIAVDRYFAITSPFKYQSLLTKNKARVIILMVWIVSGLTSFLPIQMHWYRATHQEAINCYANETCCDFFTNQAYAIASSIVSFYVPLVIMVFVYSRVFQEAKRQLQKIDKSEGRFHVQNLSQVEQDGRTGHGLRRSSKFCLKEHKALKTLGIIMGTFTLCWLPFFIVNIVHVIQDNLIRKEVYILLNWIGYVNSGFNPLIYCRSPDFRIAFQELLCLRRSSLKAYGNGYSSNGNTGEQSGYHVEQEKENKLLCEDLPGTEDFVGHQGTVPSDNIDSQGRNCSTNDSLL
Sequence of D(2) dopamine receptor (Homo sapiens) (P14416 whole entry, looked up): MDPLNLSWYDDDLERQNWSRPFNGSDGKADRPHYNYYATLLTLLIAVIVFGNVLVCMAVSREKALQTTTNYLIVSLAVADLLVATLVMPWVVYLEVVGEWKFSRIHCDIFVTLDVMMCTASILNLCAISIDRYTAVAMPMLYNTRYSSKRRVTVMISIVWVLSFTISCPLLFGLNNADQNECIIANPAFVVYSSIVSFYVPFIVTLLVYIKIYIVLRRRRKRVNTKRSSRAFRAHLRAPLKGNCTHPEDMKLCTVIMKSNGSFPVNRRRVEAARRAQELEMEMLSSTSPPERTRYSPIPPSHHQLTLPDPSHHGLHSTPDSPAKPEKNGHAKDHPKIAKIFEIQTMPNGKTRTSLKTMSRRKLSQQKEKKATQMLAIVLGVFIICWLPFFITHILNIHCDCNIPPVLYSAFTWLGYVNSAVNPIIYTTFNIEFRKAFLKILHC
Sequence of KiSS-1 receptor (Homo sapiens) (Q969F8 whole entry, looked up): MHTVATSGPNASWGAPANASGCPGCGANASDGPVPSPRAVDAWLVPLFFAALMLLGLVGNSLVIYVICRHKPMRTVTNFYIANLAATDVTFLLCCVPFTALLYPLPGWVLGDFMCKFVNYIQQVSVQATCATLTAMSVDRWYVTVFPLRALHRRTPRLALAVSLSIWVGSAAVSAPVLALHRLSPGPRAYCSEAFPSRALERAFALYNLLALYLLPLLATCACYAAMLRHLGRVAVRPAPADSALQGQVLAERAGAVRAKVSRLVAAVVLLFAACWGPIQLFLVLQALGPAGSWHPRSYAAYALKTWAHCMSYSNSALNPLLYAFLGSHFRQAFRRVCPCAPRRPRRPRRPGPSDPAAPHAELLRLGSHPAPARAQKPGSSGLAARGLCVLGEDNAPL
Sequence of 5-hydroxytryptamine receptor 2A (Homo sapiens) (P28223 whole entry, looked up): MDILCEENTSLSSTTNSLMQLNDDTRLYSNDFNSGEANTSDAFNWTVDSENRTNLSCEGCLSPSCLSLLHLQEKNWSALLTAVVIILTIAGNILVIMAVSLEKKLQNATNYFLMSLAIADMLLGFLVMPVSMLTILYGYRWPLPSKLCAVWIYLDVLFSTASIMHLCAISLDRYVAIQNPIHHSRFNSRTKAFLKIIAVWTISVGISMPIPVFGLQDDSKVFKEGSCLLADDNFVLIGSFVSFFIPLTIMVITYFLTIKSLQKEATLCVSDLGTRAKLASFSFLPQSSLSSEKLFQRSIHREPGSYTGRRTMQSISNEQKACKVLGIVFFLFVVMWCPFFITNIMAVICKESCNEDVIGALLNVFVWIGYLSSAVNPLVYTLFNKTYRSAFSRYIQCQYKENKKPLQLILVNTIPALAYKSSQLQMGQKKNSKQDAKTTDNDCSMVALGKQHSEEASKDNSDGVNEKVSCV
Sequence of Muscarinic acetylcholine receptor M1 (Homo sapiens) (P11229 whole entry, looked up): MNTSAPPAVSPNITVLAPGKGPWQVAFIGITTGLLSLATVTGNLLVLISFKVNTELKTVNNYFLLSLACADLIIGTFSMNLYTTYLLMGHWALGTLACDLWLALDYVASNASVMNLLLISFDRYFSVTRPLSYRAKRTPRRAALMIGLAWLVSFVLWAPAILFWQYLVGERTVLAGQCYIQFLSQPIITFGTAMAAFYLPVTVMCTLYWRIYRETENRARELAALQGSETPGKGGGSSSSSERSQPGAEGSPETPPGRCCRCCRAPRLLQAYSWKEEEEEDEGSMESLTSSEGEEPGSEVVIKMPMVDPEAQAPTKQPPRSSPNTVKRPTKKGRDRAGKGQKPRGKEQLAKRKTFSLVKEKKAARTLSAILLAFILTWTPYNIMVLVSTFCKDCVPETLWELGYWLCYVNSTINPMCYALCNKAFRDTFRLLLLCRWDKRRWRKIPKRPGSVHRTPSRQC
Sequence of Gonadotropin-releasing hormone receptor (Homo sapiens) (P30968 whole entry, looked up): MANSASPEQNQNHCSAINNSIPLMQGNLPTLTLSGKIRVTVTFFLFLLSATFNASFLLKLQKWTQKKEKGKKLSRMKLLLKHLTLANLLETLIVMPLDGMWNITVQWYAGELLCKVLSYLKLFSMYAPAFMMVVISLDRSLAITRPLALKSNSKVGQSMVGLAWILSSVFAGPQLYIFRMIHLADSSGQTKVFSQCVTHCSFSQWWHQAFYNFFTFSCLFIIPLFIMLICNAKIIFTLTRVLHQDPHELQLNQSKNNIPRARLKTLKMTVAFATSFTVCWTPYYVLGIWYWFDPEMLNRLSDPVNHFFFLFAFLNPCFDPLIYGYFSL

| Compound | Potency [1] | Potency [2] | Potency [3] | Potency [4] | Potency [5] | Potency [6] | Potency [7] | Potency [8] | Potency [9] | Potency [10] | Potency [11] | Potency [12] | Potency [13] | Potency [14] | Potency [15] | Potency [16] | Potency [17] | Potency [18] | Potency [19] | Potency [20] |
| --- | --- | --- | --- | --- | --- | --- | --- | --- | --- | --- | --- | --- | --- | --- | --- | --- | --- | --- | --- | --- |
| CC[N+](C)(CC)CC | inactive | inactive | inactive | inactive | inactive | inactive | inactive | inactive | inactive | inactive | inactive | inactive | inactive | inactive | inactive | – | – | – | – | – |
| CCCCC(CC)COC(=O)CCCCC(=O)OCc1ccccc1 (stereo unspecified) | inactive | inactive | inactive | inactive | inactive | inactive | inactive | inactive | inactive | inactive | inactive | inactive | inactive | inactive | inactive | inactive | inactive | inactive | inactive | – |
| COC(=O)c1ccc(C(=O)O)cc1 | inactive | inactive | inactive | inactive | inactive | inactive | – | inactive | – | inactive | inactive | inactive | inactive | – | inactive | – | inactive | inactive | inactive | – |
| C=COCCOCCOC=C | inactive | inactive | inactive | inactive | inactive | inactive | – | inactive | inactive | inactive | inactive | inactive | – | inactive | inactive | inactive | inactive | inactive | inactive | – |
| CC1=CCCC(C)(C)C12CCC(C)O2 (stereo unspecified) | inactive | inactive | inactive | inactive | inactive | – | inactive | inactive | – | inactive | inactive | inactive | inactive | – | inactive | – | inactive | inactive | – | – |
| Cc1[nH]nc2c1N=C(c1ccccc1Cl)c1cc([N+](=O)[O-])ccc1N2 | 24.3 µM (active) | 54.5 µM (active) | inactive | – | – | – | – | – | inactive | inactive | inactive | inactive | 21.7 µM (active) | – | inactive | – | – | – | – | inactive |
| OCCc1ccncc1 | inactive | inactive | inactive | – | inactive | inactive | inactive | – | – | inactive | inactive | – | inactive | inactive | inactive | – | inactive | – | inactive | inactive |
| CC(CCO)CCCC(C)(C)O (stereo unspecified) | inactive | inactive | inactive | – | inactive | inactive | inactive | – | – | – | inactive | inactive | inactive | – | inactive | – | inactive | inactive | inactive | inactive |
| CCO[Si](CCCS)(OCC)OCC | inactive | inactive | inactive | inactive | – | inactive | inactive | inactive | inactive | inactive | inactive | – | inactive | inactive | inactive | inactive | inactive | inactive | inactive | – |
| O=C(Cl)c1cc(Cl)cc(Cl)c1 | inactive | inactive | inactive | inactive | inactive | – | inactive | inactive | inactive | inactive | inactive | – | – | inactive | inactive | – | inactive | inactive | inactive | – |
| O=S(=O)(O)SSS(=O)(=O)O | inactive | inactive | inactive | inactive | inactive | inactive | inactive | – | inactive | inactive | inactive | inactive | – | inactive | inactive | – | inactive | inactive | inactive | – |
